Screens: PubChem BioAssay, University of Kansas High Throughput Screening Laboratory
mHTT-CaM PPI inh: mHTT-calmodulin interaction abrogation | P42858 | AlphaScreen His-mHTT/GST-CaM binding, luminescence | 190,000 tested, 3.6% active | AID 1671202 | inhibition, % at 15 µM;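 note: 0% = both proteins with DMSO and 100% = one protein alone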
Pf apPOL inh: Pf-apPOL DNA polymerase inhibition | Recombinant Pf-apPOL, molecular beacon fluorescence, 1.5 h | inhibition, % at 10 µM | 210,000 tested, 0.25% active
* hit, by the source's call; / = no result given. Only some compounds are listed: those with a hit (about 3.6% of all), similar ones and a draw of the others. Cut-off read from the data, not from the text of the source: active = inhibition above about 50%; inactive = the rest.

SMILES	mHTT-CaM PPI inh	Pf apPOL inh
Cc1ccc(CNC(=O)c2cccc([N+](=O)[O-])c2C)cc1	-2	-9
O=C(O)CC(CC(=O)Nc1ccc(C(=O)O)cc1)c1ccccc1 (centres undefined)	-5	94*
CCc1onc(C)c1C1CCCN1C(=O)C(C)C (centres undefined)	0	7
NC(=O)C1CCN(C(=O)NC2CC(=O)N(c3ccc(Cl)cc3)C2)CC1 (centres undefined)	-18	-6
Cc1cc(C(=O)N2CCCC2c2cc(C(C)C)on2)no1 (centres undefined)	-2	2
NNc1nc(Nc2ccccc2)nc(N2CCCC2)n1	81*	-6
CC1CCC(C(C)C)C(OCC(O)CN2CCN(Cc3ccccc3)CC2)C1 (centres undefined)	21	0
Cc1cccn2c(=O)c3cc(C(=O)NC(C)c4ccccc4)c(=N)n(Cc4ccco4)c3nc12 (centres undefined)	51*	4
N#CC(C#N)C(C#N)(C#N)C1CCC/C(=C\c2ccco2)C1=O (centres undefined)	99*	2
C=CCN1C(=O)C(O)(CC(=O)c2ccc(OC)c([N+](=O)[O-])c2)c2ccccc21 (centres undefined)	15	-1
O=C(COc1ccc(Br)cc1Cl)NCc1ccc2c(c1)OCO2	0	-6
Cc1ccc(C2=NN(C(=O)CN3CCOCC3)C(c3ccccc3Cl)C2)cc1C (centres undefined)	25	-4
CCOc1cccc(CNc2ccc(F)c(Cl)c2)c1O	63*	1
Cc1ccccc1Nc1nccc(C2CCCN(C(=O)COc3ccc(F)cc3)C2)n1 (centres undefined)	90*	-6
Cc1ccc(-c2nn(-c3cc(N4CCNCC4)ccc3[N+](=O)[O-])c(=O)c3ccccc23)cc1C	100*	0
COc1ccc(C)cc1NC(=O)N1CCn2cccc2C1Cc1ccccc1 (centres undefined)	48	-5
O=C(NCCCc1ccccc1)C1(n2cccc2)CCCCC1	51*	-6
CCOC(=O)c1ccc(NC(=O)N2CC=C(c3cn(CC)c4ncccc34)CC2)cc1	9	-10
CC(=O)Nc1ccc(-c2noc(C3CCN(C(=O)COc4cccc(C)c4)CC3)n2)cc1	44	5
Cc1cc(NC(=O)Cc2ccc(Cl)cc2)ccc1NC(=O)c1cc2ccccc2o1	0	-6
COc1ccc(NC(=O)C2CCN(C(=O)c3ccc(F)cc3)CC2)c(OC)c1	3	3
COc1ccc2c(c1)c(CN1CCC(C(=O)NCCN(C)Cc3ccccc3)CC1)cn2C	8	3
COc1ccc(NC(=O)N2CCc3c(c(COCc4ccc(Cl)cc4)nn3C)C2)cc1	58*	-2
CC(=O)NC(c1ccc(Cl)cc1Cl)c1ccc2cccnc2c1O (centres undefined)	100*	2
Cn1cc(CCN2CCN(C(=O)c3ccc(Cl)cc3)CC2)c2cccnc21	22	-2
SMILES	mHTT-CaM PPI inh	Pf apPOL inh
Cc1ccc(NC(=O)Cc2nc(-c3cccnc3)n[nH]2)cc1	-3	0
COc1ccc(C2C(C#N)=C(N)OC3=C2C(=O)CC(C)(C)C3)cc1COc1cccc(Cl)c1 (centres undefined)	38	6
CC(C)n1cc2cc(C(=O)N3CCN(Cc4cccc(F)c4)CC3)sc2c1	71*	3
CCC(=O)NC(c1ccc(Cl)cc1)c1cc(Cl)c2cccnc2c1O (centres undefined)	41	7
COc1ccccc1-n1cc2c(=O)n(C)c(=O)n(C)c2c1	-3	-1
O=C(Nc1cccc(F)c1)c1csc(-c2ccc(N3CCCCC3)nc2)n1	-8	0
N=C1S/C(=C\c2ccc(-c3ccc(Cl)cc3C(=O)O)o2)C(=O)N1c1nccs1	75*	-2
Cc1cccc2oc(-c3cc(N=Cc4cc([N+](=O)[O-])cc([N+](=O)[O-])c4O)ccc3O)nc12	28	1
O=C(O)c1ccccc1-c1ccc(/C=C/c2cc(C(F)(F)F)[nH]c(=O)n2)o1	3	-5
COCCN1CCC(N2CCCN(S(=O)(=O)c3c(C)c(C)cc(C)c3C)CC2)C1=O (centres undefined)	7	-7
Oc1ccc(Cl)c(C(Nc2ccccn2)c2ccc3cccnc3c2O)c1 (centres undefined)	100*	0
Cc1c(C(=O)NC(C)C)oc2ccc(S(=O)(=O)N3CC(C)CC(C)C3)cc12 (centres undefined)	1	-3
CC(=O)NC1=NN(C(C)=O)C2(S1)C(=O)N(C(C)=O)c1ccccc12 (centres undefined)	5	-3
O=c1[nH]c(-c2ccc(F)cc2)nc2c1CCN(S(=O)(=O)Cc1cccc(F)c1)C2	1	1
O=C(Nc1c(Cl)cc(Cl)c2cccnc12)c1ccco1	4	-4
Cc1ccc2[nH]c3c(c2c1)CCCC3NCCCOc1ccccc1 (centres undefined)	100*	9
COc1cccc(CNC(=O)C2CCCN(c3nccnc3Sc3ccccc3)C2)c1 (centres undefined)	0	-1
Oc1ccc2ccccc2c1CN1CCCCC1	/	-1
O=C1N(c2ccccc2)C(c2ccccc2)N2CCCN12 (centres undefined)	0	1
O=C1C=CC(=NOC(=O)c2ccccc2Br)C=C1	89*	10
Cc1c(NC(=O)c2cccs2)cccc1-c1nc2ncccc2o1	-1	-6
Cc1ccccc1NC(=O)N1CC2CCCN2c2ccccc21 (centres undefined)	61*	-2
O=C(Nc1ccc2c(c1)OCO2)c1coc(NC(=O)c2ccco2)n1	32	-8
Oc1c(Cl)cc(Cl)cc1CNc1cccc(F)c1	96*	-2
CCOc1ccccc1C(=O)Nc1cc(C)ccn1	-16	-2
SMILES	mHTT-CaM PPI inh	Pf apPOL inh
CC(=O)c1c(C)oc2c1c1c(c3ccccc32)OCN(C2CC(C)(C)NC(C)(C)C2)C1	78*	7
CN(C)S(=O)(=O)c1ccc(C(=O)NCc2ccc3[nH]c4c(c3c2)CCCC4)cc1	29	-6
O=[N+]([O-])c1cc(C=Nc2ccc(O)c(-c3nc4ccccc4s3)c2)c(O)c([N+](=O)[O-])c1	16	-1
Cc1cc(C)c(S(=O)(=O)N2CCCC2=O)c(C)c1	-11	-12
CC(=O)COc1ccc2c(c1)OC(=CC=Cc1ccccc1)C2=O	88*	7
CC1=NN(c2ccc(Cl)c(Cl)c2)C(=O)/C1=C/c1ccccc1	15	-3
Clc1ccc(CSc2nc(NCc3ccco3)c3ccccc3n2)cc1	25	-8
CN(C)CCn1c2c(c3ccccc31)CCCn1nnnc1-2	56*	-12
COc1cccc(CNC(=O)N2CCC3(CC2)Nc2ccccc2-n2cccc23)c1	61*	-5
CC1=Nc2ccccc2C1=Cc1sc(=N)n(-c2nccs2)c1O	100*	0
O=C(Nc1cc(F)c2[nH]c(=O)ccc2c1)c1cccc(F)c1	-4	4
Cc1nnc(NC(=O)c2cn(-c3ccccc3)nc2-c2ccccc2)s1	-7	-3
O=C(Nc1cc(F)cc(F)c1)NC1CCN(c2ccc(F)cc2)C1=O (centres undefined)	-6	-2
Fc1ccc2[nH]c3nc4cc(Cl)c(Cl)cc4nc3c2c1	1	-2
CCc1ccc(N2CC(C(=O)NCC3CCCO3)CC2=O)cc1 (centres undefined)	3	-4
CNC(=O)c1cc(N2CCOCC2)nc2c(C)cccc12	-5	2
O=C(Nc1cccc([N+](=O)[O-])c1)c1cc(S(=O)(=O)N2CCCCC2)cs1	-2	-9
